Source: PubChem
SF-1 inh – inhibitors of human SF-1, primary screen, cell-based, CHO-K1, Gal4-SF-1 LBD, luciferase luminescence; inhibition, % at 10 µM; CHO-K1 Gal4-SF-1 LBD luciferase reporter; Steroidogenic factor 1 (Homo sapiens), Q13285; 65,000 compounds, 0.55% hits;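 active = inhibition above the mean inhibition of all tested compounds plus 3 SD, cut at about 48% in these data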
Target sequence (Q13285 whole entry, looked up, the tested form may be a part): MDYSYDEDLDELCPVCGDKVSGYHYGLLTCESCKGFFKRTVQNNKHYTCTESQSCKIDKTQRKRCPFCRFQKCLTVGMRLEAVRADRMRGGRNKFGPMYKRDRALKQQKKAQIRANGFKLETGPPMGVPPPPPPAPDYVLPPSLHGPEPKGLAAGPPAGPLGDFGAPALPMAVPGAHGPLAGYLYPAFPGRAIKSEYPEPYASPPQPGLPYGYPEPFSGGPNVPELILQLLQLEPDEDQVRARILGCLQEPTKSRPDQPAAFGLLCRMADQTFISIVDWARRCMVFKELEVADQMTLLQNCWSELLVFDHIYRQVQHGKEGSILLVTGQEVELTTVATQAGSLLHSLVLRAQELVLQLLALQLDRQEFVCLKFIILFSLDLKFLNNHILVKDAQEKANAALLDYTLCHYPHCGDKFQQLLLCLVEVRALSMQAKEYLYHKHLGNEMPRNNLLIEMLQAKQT
Of the large screens only hits and unclear results are named; the others gave an inactive call. Shown is part of a subset that was picked to be rich in hits.

Cc1cc(/C=c2/sc3nc4ccccc4n3c2=O)c(C)n1-c1ccccn1	SF-1 inh 85.1
CCCCOc1ccc(C(=O)O)cc1	none
COc1ccc(-c2nc(CS(=O)CC(=O)N3CCCC3)c(C)o2)cc1 (centres undefined)	none
O=C(COC(=O)c1cccs1)NCC1CCCO1 (centres undefined)	none
O=C(Nc1nc(-c2ccccn2)cs1)c1ccc(Cl)s1	SF-1 inh 94.8
Cc1ccc2[nH]c(-c3cccc(N)c3)cc2c1	none
CCOCCn1c(CN2CCCC(C)C2)nc2c1c(=O)n(C)c(=O)n2C (centres undefined)	none
c1ccc(Cn2nnnc2CN2CCCC2)cc1	none
Cc1nc(S(=O)(=O)N(C)c2ccccc2)c(C#N)c(C)c1Cl	none
CCOc1ccc(NC(=O)c2ccccc2OC)cc1	none
CC(=O)Nc1ccc(S(=O)(=O)Nc2ccc(NC(=O)c3ccco3)cc2)cc1	none
Cn1cc(/C=N/n2cnc3scc(-c4ccc(Cl)cc4)c3c2=O)c2ccccc21	SF-1 inh 81
c1ccc(-c2nc(NCc3ccco3)c3ccccc3n2)nc1	SF-1 inh 75.6
COCCn1c(C)cc(C(=O)CSc2nnc(C)s2)c1C	SF-1 inh 68
COc1cccc(C(=O)N2CCN(CCCc3ccccc3)CC2)c1OC	none
Cc1ccc(Nc2cc(C)nn2-c2nc(C)cc(=O)[nH]2)cc1	SF-1 inh 96
COc1ccccc1C(=O)N1CCN(c2nc3cc(C)c(C)cc3cc2C#N)CC1	none
CCOc1cc2[nH]c(=O)n(CCc3ccc(OC)c(OC)c3)c(=O)c2cc1OCC	none
O=C(NCc1ccco1)C1CCN(c2ccc(N3CCOCC3)nn2)CC1	none
CCS(=O)(=O)Nc1ccc(-c2nnc(SCC(=O)OC)o2)cc1	none
O=C(CCCc1cccs1)Nc1nc2c(s1)CCCC2	none
Cc1cccc(-n2ncc3c(NCCCO)ncnc32)c1	none
COc1ccc(CCNc2oc(COc3ccccc3)nc2C#N)cc1	none
O=C(COc1ccc(-c2nnco2)cc1)NC1CCCc2ccccc21 (centres undefined)	none
CCOC(=O)C(C)Oc1cccc2c(=O)n(CC(=O)NCc3ccc4c(c3)OCO4)ccc12 (centres undefined)	SF-1 inh 83
CCCOCCOC(=O)c1[nH]c2c(c1C)C(=O)CC(c1cc(OC)ccc1OC)C2 (centres undefined)	none
O=C(c1cccc(COc2ccc(Cl)cc2Cl)c1)N1CCN(c2ccccn2)CC1	none
O=c1cc(NCC2CCCO2)[nH]c(=O)n1-c1ccc(Cl)cc1 (centres undefined)	none
O=C(O)C1CC=CCC1C(=O)NC12CC3CC(CC(C3)C1)C2 (centres undefined)	none
CCOC(=O)C(C(=O)OCC)C(=O)c1cc(OC)c(OC)c(OC)c1	none
COC(=O)c1cc(=O)n(Cc2cccs2)c(=NCc2cccs2)s1	none
CC(C)CCn1nnnc1C(c1ccccc1)N1CCC(C(N)=O)CC1 (centres undefined)	none
CCOC(=O)C1CCCN(c2ncnc3c2cnn3-c2ccc(OC)cc2)C1 (centres undefined)	none
N#Cc1c(N2CCCC2)nc(N)c2c(N)nc(N3CCCC3)cc12	none
CCc1nn2cc(-c3ccccc3)nc2s1	SF-1 inh 69
C=CCSc1n[nH]c(-c2ccc(OC)cc2)n1	none
Nc1nnc(SCc2ccc3c(c2)OCO3)s1	none
O=C(COC(=O)C1CCCN1S(=O)(=O)c1ccc(Cl)cc1)Nc1ccc2c(c1)OCO2 (centres undefined)	none
COc1cc(C2Nc3cccc4cccc(c34)N2)cc(OC)c1OC(C)=O	SF-1 inh 82.3
O=C(COc1nnc2ccccn12)N1CCN(S(=O)(=O)c2ccccc2)CC1	none
Cc1nnc(SCC(=O)Nc2ccc(Cl)cn2)n1Cc1ccccc1	none
CCOC(=O)c1c(C)[nH]c(C(=O)Nc2ccc3c(c2)OCO3)c1C	none
CC(=O)c1cccc(S(=O)(=O)N2CCN(c3nc4cc(C)cc(C)c4cc3C#N)CC2)c1	none
O=C(Nc1ccc(Cl)cn1)c1cccc(F)c1	none
CS(=O)(=O)NCc1csc(-c2ccccc2)n1	none
CCCc1cc2c(cc1NS(=O)(=O)c1ccc(CCNC(C)=O)cc1)OCO2	none
Cc1ccc(C(=O)/C=C/Nc2ccccn2)cc1	SF-1 inh 82.8
CN(C)S(=O)(=O)c1cccc(C(=O)Nc2ccc(Cl)cn2)c1	none
Cc1ccc(-c2nsc3c(N4CCC(C(N)=O)CC4)ncnc23)cc1	SF-1 inh 49.0
CCc1nnc(NC(=O)CSc2nc(C)c3c(c2C#N)CCCC3)s1	none
Clc1ccccc1OCc1nc(-c2ccncc2)no1	none
COC(=O)c1c(-c2cccnc2)csc1NC(=O)c1cc(C)on1	none
Cc1cccc(NC(=O)c2cc3ccccc3c(=O)o2)n1	none
Cc1nc2ccc3nc(NC(=O)c4ccc(S(=O)(=O)N5CCOCC5)cc4)sc3c2s1	none
COc1ccc(NC(=O)c2sc(SC)nc2N)cc1	none
CC1CC(=O)N(CC(=O)Nc2ccc3c(c2)OCCO3)c2ccccc2S1 (centres undefined)	none
COc1ccc(-n2nc(C(=O)NCC(=O)N3CCN(c4ccccn4)CC3)c3ccccc3c2=O)cc1	none
Cc1ccccc1-n1c(=O)cc(N2CCCCCC2)[nH]c1=O	none
CC1N(C)c2cc(NC(=O)c3ccco3)ccc2C1(C)C (centres undefined)	none
CC(=O)C1=C(C)OC(N)=C(C#N)C1c1ccco1 (centres undefined)	none
CCN(CC)c1ccc2cc(-c3nnc(-c4ccncc4)o3)c(=O)oc2c1	none
NC(=O)c1cc(-c2ccccc2)sc1NC(=O)Cc1ccc(S(=O)(=O)N2CCOCC2)s1	none
c1ccc2c(c1)NC1(CCCC1)n1c-2nc2ccccc21	none
Cc1c(-c2ccco2)[n+](=O)c2c(n1[O-])CCC2	none
Clc1ccc(-n2ncc3c(N4CCCCCC4)ncnc32)cc1	SF-1 inh 76
CC(C)OCCCNc1ncnc2c1cnn2-c1ccccc1	none
COc1ccccc1C(=O)Nc1ccc2c(c1)OCCO2	none
Cn1c(NC(=O)c2cccnc2)nc2ccccc21	none
COc1ccc(Cl)c(Cn2c(NCC(C)O)nc3c2c(=O)n(C)c(=O)n3C)c1 (centres undefined)	none
c1ccc(CNc2ncnc3c2ncn3C2CCCCO2)cc1 (centres undefined)	none
CCn1c(C)nc2cc(-c3nc4n(n3)Cc3ccccc3-4)ccc21	SF-1 inh 96
CCN(C(=O)c1ccc(C(C)(C)C)cc1)c1nnc(Cn2nnc3ccccc32)s1	SF-1 inh 69
CC1CCc2nc(NC(=O)c3ccco3)sc2C1 (centres undefined)	SF-1 inh 63.6
O=c1oc2ccccc2c(N2CCCCC2)c1CN1CCCCC1	none
O=C(NC1CCCCC1)c1ccc(S(=O)(=O)N2CCCCC2)cc1	none
CCOC(=O)c1ccc(NC(=O)CSc2nc3c(c(=O)n2C)SC(C)C3)cc1 (centres undefined)	none
Cc1cc(C(=O)CCC(=O)N2CCN(S(=O)(=O)c3cccs3)CC2)c(C)s1	none
O=C(Nc1ccc2c(c1)CCC2)C1CCCN(c2ncccn2)C1 (centres undefined)	none
FC(F)Sc1ccc(Nc2ncnc3nc[nH]c23)cc1	none
CS(=O)(=O)N(CC(=O)N1CCCCC1)c1ccc2c(c1)OCO2	none
C/C(Cl)=C\Cn1c(NCCc2ccccc2)nc2c1c(=O)n(C)c(=O)n2C	SF-1 inh 61.7
COCCOC(=O)CC1=NC(=O)CS1	none
CCC(Sc1ccc2nnc(-c3cccnc3)n2n1)C(=O)O (centres undefined)	none
CCCCOc1cccc(C(=O)N(Cc2ccco2)C2CCS(=O)(=O)C2)c1 (centres undefined)	none
O=C(CSc1ccccn1)c1ccc2c(c1)OCO2	none
Cc1cnc(NC(=O)CSc2nnc(COc3c(C)cccc3C)o2)s1	none
COc1cccc(C(=O)N2CCN=C2SCc2cccnc2)c1OC	none
COc1nc(C)ccc1-c1noc(-c2ccncc2)n1	none
CN(C)c1ccc2c(c1)OC(N)=C(C#N)C2c1cccc(F)c1 (centres undefined)	SF-1 inh 56.0
CCOC(=O)C1=C(C)NC2=C(C(=O)CCC2)C1c1cc(OC)ccc1OC (centres undefined)	none
